Hits are enriched below; roughly 12% of the tested compounds scored in any of these assays.
PLK1 PBD block: PLK1 (human) polo-box domain binding inhibition. Potency, µM, for the others: max response, negative = inhibition, most hits filed as inhibitors. Plk1 PBD binding of FITC phosphopeptide, fluorescence polarization. AID 720504. 2.8% of 360,000 active; further: potency means the concentration at half of the fitted maximal effect; series mostly up to about 57 µM; on the % scale 0 is the no-effect control and ±100 the full control effect; nearly all actives have a fitted effect of over 65% in size
PI5P4Ka inh: blocks human PI5P4K alpha kinase activity | PI5P4Kalpha enzyme, ADP-Glo luminescence, 60 min; hits give low values | max response, % | 1.2% of 330,000 active | AID 652105; active means max response of -50% or lower; inconclusive means between -30% and -50%; inactive means -30% or higher; further: value at the top dose of about 77 µM; on the % scale 0 is the no-effect control and ±100 the full control effect
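qHTS, 1536-well: enzyme/substrate mix, compound by pin tool, 5 microM ATP final; RT 60 min; ADP-Glo reagents 1 (45 min) then 2 (30 min); luminescence.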
JMJD2A Tudor: inhibitors of human JMJD2A Tudor domain; AID 504339; O75164; 4.4% of 390,000 active; Potency, µM (titrated, usually from 114 µM), without a hit: at the top dose activity change, negative = inhibition, hits mostly inhibitors; AlphaScreen JMJD2A-Tudor / H3K4me3 peptide binding; further: potency means the concentration at half of the fitted maximal effect; on the % scale 0 is the no-effect control and ±100 the full control effect; nearly all actives have a fitted effect of over 50% in size
Target sequence (O75164 whole entry, looked up, the tested form may be a part): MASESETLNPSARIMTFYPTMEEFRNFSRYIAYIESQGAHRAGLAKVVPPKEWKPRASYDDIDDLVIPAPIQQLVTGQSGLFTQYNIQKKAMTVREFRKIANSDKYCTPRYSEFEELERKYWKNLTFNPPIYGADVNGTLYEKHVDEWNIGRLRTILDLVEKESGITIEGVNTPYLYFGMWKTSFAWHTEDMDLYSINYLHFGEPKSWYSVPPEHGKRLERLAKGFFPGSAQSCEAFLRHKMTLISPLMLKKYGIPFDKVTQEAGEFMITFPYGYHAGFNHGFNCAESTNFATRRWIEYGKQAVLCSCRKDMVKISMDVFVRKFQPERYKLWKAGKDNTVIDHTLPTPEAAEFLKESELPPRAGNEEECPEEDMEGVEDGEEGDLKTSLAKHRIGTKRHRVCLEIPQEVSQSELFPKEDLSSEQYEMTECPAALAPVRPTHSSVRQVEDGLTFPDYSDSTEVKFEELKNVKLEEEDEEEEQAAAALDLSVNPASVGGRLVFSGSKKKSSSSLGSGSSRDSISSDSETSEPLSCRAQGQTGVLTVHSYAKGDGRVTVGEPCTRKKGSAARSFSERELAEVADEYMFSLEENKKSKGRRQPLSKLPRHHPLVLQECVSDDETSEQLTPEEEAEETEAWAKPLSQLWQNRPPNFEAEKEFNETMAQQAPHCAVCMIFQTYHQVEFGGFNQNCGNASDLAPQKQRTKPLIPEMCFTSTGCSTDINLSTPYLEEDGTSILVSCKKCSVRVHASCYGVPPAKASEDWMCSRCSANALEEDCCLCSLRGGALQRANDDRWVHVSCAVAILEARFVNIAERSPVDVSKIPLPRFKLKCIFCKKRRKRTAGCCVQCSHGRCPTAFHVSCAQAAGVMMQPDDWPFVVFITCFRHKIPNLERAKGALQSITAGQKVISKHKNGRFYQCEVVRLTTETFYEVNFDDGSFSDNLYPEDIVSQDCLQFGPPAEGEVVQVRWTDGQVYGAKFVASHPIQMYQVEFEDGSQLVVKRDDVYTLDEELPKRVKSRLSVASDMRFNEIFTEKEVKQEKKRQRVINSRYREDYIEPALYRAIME
HP1b chromo inh: blocks HP1-beta chromodomain binding to methylated histone tails | P83916 | AlphaScreen HP1-beta / biotin-H3K9me3 peptide binding | Potency, µM (doses to about 114 µM), inactives show top-dose activity change, negative = inhibition, usual class: inhibitors | 0.56% of 390,000 active; further: potency means the concentration at half of the fitted maximal effect; nearly all actives have a fitted effect of over 70% in size
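AlphaScreen: HP1-beta (50 nM) preformed 30 min with biotin-H3(1-18)K9me3 peptide (50 nM) in PBS pH 7.4, 0.01% Tween-20. Compound added for 30 min at RT, then streptavidin donor/nickel chelate acceptor beads (10 ug/mL) for 30 min.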
G9a block: inhibitors of human histone lysine methyltransferase G9a. Q96KQ7. G9a H3K9 monomethylation, AlphaScreen, 2 h. Potency, µM (doses to about 102 µM), for inactives: top-dose activity, negative = inhibition, usual class: inhibitors. 8.8% of 350,000 active; further: potency means the concentration at half of the fitted maximal effect; on the % scale 0 is the no-effect control and ±100 the full control effect; nearly all actives have a fitted effect of over 75% in size
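Methyltransferase reactions run at room temperature for 2 h (20 nM enzyme, 500 nM biotin-H3K9 peptide, 20 uM SAM) after a 15 min compound preincubation; product detected by AlphaScreen beads and anti-H3K9me1 antibody.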
BAZ2B block: inhibitors of human BAZ2B bromodomain | Q9UIF8 | AlphaScreen BAZ2B-H3K14Ac peptide displacement | Potency, µM (series often up to 114 µM), for the others: at the highest dose activity change, negative = inhibition, most hits filed as inhibitors | 4.4% of 360,000 active | AID 504333; further: potency means the concentration at half of the fitted maximal effect; on the % scale 0 is the no-effect control and ±100 the full control effect; nearly all actives have a fitted effect of over 60% in size
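In this displacement format the biotinylated H3(5-23) peptide acetylated at Lys14 serves as ligand at 50 nM, with BAZ2B at 50 nM in PBS pH 7.4 containing 0.01% Tween-20. Donor and acceptor beads are 10 ug/mL final.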
The depositor's hits bear a star; u = inconclusive; x = no result given; [ ] = another dose, or the depositor's remark. Unless noted, the call rests on the fitted dose curve; in most records, active means well fitted curve in the direction sought with a large enough effect; inconclusive means small, poorly fitted or top-dose-only effect, or another doubt; inactive means no such curve, though single readings can be large; an effect the other way counts as inactive or inconclusive.

SMILES	PLK1 PBD block	PI5P4Ka inh	JMJD2A Tudor	HP1b chromo inh	G9a block	BAZ2B block
C[C@H]1COC(=O)CC/C=C\C[C@H](CC(=O)N(CCO)Cc2ccccc2)C(=O)N1	-3%	-4	-18%	34%	x	x
CCC(=O)N1CCN(c2nc3ccc(Br)cc3s2)CC1	3%	3	10%	57%	u	-15%
CC(=O)c1cccc(NC(=O)c2cnn3ccccc23)c1	-9%	u	-8%	37%	-17%	41%
CC/C(=N\NC(C)=O)c1ccc(OC(F)F)cc1	x	x	x	x	5%	-4%
Cc1ccc(Nc2cc(C)c(O)c(C)c2)cc1	27µM*	-4	40µM*	50µM*	25µM*	7.1µM*
S=c1[nH]cc(-c2ccccc2)n1-c1ccccc1Cl	-9%	-1	50µM*	-1%	u	-38%
CCC1C/C(=C/c2ccco2)C(=O)/C(=C/c2ccco2)C1 (stereo not drawn)	x	x	x	x	32µM*	28µM*
Cc1ccc(N/N=C/c2cccnc2)cc1	-16%	0	u	u	u	u
CC1C/C(=N\Nc2ccc(S(N)(=O)=O)cc2[N+](=O)[O-])CC(C)(C)C1 (stereo not drawn)	-4%	12	u	u	14µM*	u
Cc1ccc(C)c(NC(=O)CCN2CCc3ccccc3C2)c1	-1%	-1	-15%	29%	50µM*	-39%
CN(C)c1ccc2nc3c(=O)[nH]c(=O)nc-3n(CC(O)C(O)C(O)CO)c2c1 (stereo not drawn)	-1%	-29	-30%	u	50µM*	40µM*
O=S(=O)(c1ccc(Cl)cc1)N1CN(CC2CCCO2)c2nc3ccccc3nc21 (stereo not drawn)	-15%	0	-32%	34%	40µM*	-38%
CCOC(=O)c1c(-c2cccc3ccccc23)csc1NC(=O)C1C2CCC(O2)C1C(=O)O (stereo not drawn)	-10%	-3	-7%	26%	1%[59 µM]	-22%
COC(=O)c1ccc2c(=O)n(CCCCCC(=O)O)c(=S)[nH]c2c1	6%	-15	50µM*	42%	45µM*	-28%
CCOc1ccc(Nc2c(S(=O)(=O)c3ccc(Cl)cc3)cnc3ccc(OCC)cc23)cc1	x	x	-5%	43%	-9%[59 µM]	-23%
CCN(c1ccc(NC(=O)COC(=O)/C=C/c2cccs2)cc1)C(C)C	-25%	-7	22µM*	35µM*	8.9µM*	18µM*
Cc1ccccc1-c1nnc(SCC(=O)N(C)C2CCS(=O)(=O)C2)n1C (stereo not drawn)	-5%	4	-6%	18%	x	x
Cc1ccc(NC(=O)CSc2nnc(-c3ccco3)c(-c3ccco3)n2)cc1	27µM*	-75*	56µM*	u	u	32µM*
c1ccc(-c2cc3ccccc3[nH]2)cc1	-6%	11	-9%	26%	x	-5%
Cc1ccc(-c2ccc(=O)n(CC(=O)Nc3ccc(F)c(Cl)c3)n2)cc1C	x	x	-7%	38%	7%[59 µM]	-7%
COc1ccc(C2C3=C(CC(C)(C)CC3=O)N(CC(=O)O)C3=C2C(=O)CC(C)(C)C3)cc1OC	2%	0	9%	49%	71µM*	-19%
COc1ccc(CCNC(=O)CCc2c(C)nc3c(c(C)nn3-c3ccc(C)cc3)c2C)c(OC)c1	x	x	-15%	27%	-41%[59 µM]	-4%
Cc1cccc(C)c1NC(=O)Cn1nnc(S(=O)(=O)c2ccccc2)c1N	x	x	-9%	20%	-27%[59 µM]	-6%
Cc1nonc1CN(C)C(=O)c1ccc(OC2CCN(Cc3ccccn3)CC2)cc1	2%	0	-3%	56%	u	-39%
CCc1cc2c(=O)n(Cc3ccco3)c(SCC(=O)N(C)C3CCS(=O)(=O)C3)nc2s1 (stereo not drawn)	u	-28	-23%	15%	u	-2%
SMILES	PLK1 PBD block	PI5P4Ka inh	JMJD2A Tudor	HP1b chromo inh	G9a block	BAZ2B block
CNc1ccc(/C=C/C(=O)c2cccc3ccccc23)cc1[N+](=O)[O-]	2%	18	8.9µM*	16µM*	10µM*	7.1µM*
COCc1nnc(NC(=O)c2ccccc2[N+](=O)[O-])s1	u	-7	-9%	3%	20µM*	6%
CCCS(=O)(=O)c1nc(S(=O)(=O)c2ccc(C)cc2)c(N2CCCC2)s1	-21%	-7	-6%	18%	8%[12.7 µM]	-7%
COc1cc(OC)c(N(C)C(=O)C2CCCN(c3ncnc4c3nc3n4CCCCC3)C2)cc1Cl (stereo not drawn)	x	x	-30%	7%	-33%[59 µM]	-34%
O=C(c1ccc(N2CCCCC2)c([N+](=O)[O-])c1)N1CCOCC1	1%	-3	-18%	8%	6%[59 µM]	7%
O=C(NNC(=S)Nc1ccccc1)c1ccc2ncccc2c1	-28%	-3	-21%	10%	28µM*	10%
O=C(CSCc1cnn(-c2ccccc2)c1-n1cccc1)NCC1CCCO1 (stereo not drawn)	-4%	-1	-7%	23%	50µM*	-1%
COc1ccc(CNC(=O)[C@H](C)NC(=O)C2CCN(C(=O)[C@@H](N)CCSC)CC2)cc1	-7%	-1	-18%	24%	x	14%
COc1ccc(C(=O)/C=C/Nc2ccc(S(=O)(=O)Nc3cccc(C(C)=O)c3)cc2)cc1	1%	7	-1%	26%	u	3%
Fc1ccccc1-c1n[nH]c(=S)n1CC1CCCO1 (stereo not drawn)	-13%	3	-11%	44%	27%[12.7 µM]	-12%
CCc1nn(-c2ccccc2)c(=S)c2ccccc12	-18%	3	u	-23%[57 µM]	14µM*	u
CCOC(=O)c1cc(S(=O)(=O)N(C)c2ccccc2)[nH]n1	x	x	-7%	-4%[57 µM]	u	-14%
COc1ccccc1-c1noc(-c2ccccc2C(=O)NCc2ccco2)n1	8%	2	-14%	30%	-3%[59 µM]	-19%
CC(C)N(C(=O)[C@H]1C[C@H](CC(=O)NCCc2ccccn2)C(=O)N2CCc3c([nH]c4cc(-c5ccco5)ccc34)[C@]12C)C(C)C	-5%	2	56µM*	-36%	x	x
O=[N+]([O-])c1ccc(N/N=C/c2c[nH]c3ccccc23)c(S(=O)(=O)Nc2ccc(Cl)cc2)c1	9%	x	28µM*	u	u	45µM*
COC(=O)c1c(NC(C)=O)sc(C(=O)Nc2ccccc2F)c1C	24µM*	u	u	-14%	x	-5%
CS(=O)(=O)Nc1cccc(C2=NN(S(=O)(=O)c3ccc(F)cc3)C(c3cccs3)C2)c1 (stereo not drawn)	u	6	79µM*	-5%	-18%[59 µM]	-5%

Screens from PubChem BioAssay.
